# Laboratory results reported in PubChem BioAssay (Tox21).
# Where “and” joins values, the source holds several entries; their conditions need not be identical. Equal values may be shown once. Results filed as inconclusive are left out. Where a call stands in place of a potency, no number is given. The source holds several records for some structures; these can differ, active in one and inactive in another. Calls of active or inactive are those of the source. Unless noted, the call rests on the fitted dose curve; in most records, active means well fitted curve in the direction sought with a large enough effect in the repeat runs; inconclusive means weak or mixed curves; inactive means no such curve, though single readings can be large; an effect the other way counts as inactive or inconclusive.
# Columns and labels:
# [1] = qHTS assay to identify small molecule antagonists of the estrogen related receptor (ERR) signaling pathway from Tox21 library - cell viability counter screen (AID 1224834); further: nearly all actives have a fitted effect of over 30% in size; further: potency means the concentration at half of the fitted maximal effect
# How it was run: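 Compounds in DMSO were pinned onto ERR cells that had been incubated for 6 h, and the plates were held at 37 C for 17.5 h. CellTiter-Fluor reagent was then added and fluorescence was measured after 30 min.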
# [2] = target: Luciferin 4-monooxygenase (Photinus pyralis) (UniProt P08659); assay: qHTS assay to identify small molecule inhibitors of firefly luciferase (AID 1224835); further: nearly all actives have a fitted effect of over 25% in size; further: potency means the concentration at half of the fitted maximal effect
# Chain of Luciferin 4-monooxygenase (Photinus pyralis) (P08659 whole entry, looked up): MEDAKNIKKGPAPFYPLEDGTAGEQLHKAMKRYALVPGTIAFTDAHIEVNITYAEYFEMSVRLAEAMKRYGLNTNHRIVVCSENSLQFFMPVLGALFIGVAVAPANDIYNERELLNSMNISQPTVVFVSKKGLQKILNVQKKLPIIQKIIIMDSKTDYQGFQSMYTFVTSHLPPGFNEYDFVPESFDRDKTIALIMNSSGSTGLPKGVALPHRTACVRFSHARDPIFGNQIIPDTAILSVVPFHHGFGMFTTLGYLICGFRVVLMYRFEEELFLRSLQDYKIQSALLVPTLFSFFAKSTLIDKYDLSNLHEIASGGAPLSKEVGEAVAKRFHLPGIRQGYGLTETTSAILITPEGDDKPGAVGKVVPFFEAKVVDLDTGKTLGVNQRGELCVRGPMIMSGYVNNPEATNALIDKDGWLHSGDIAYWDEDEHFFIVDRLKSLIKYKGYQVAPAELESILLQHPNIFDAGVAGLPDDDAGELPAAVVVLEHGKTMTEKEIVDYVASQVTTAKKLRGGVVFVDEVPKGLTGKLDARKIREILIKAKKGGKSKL
# How it was run: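 Biochemical qHTS: compounds run as interplate titrations against purified firefly enzyme, with D-luciferin and ATP each at its KM concentration. Light output recorded by CCD imaging.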
# [3] = qHTS assay to identify small molecule antagonists of the constitutive androstane receptor (CAR) signaling pathway - cell viability counter screen (AID 1224837); further: nearly all actives have a fitted effect of over 45% in size
# How it was run: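 Cells are seeded, rested 4 hr at 37 C/5% CO2, dosed with compound (15-point series) and 50 nM CITCO, incubated a further 23 hr, and then CellTiter-Fluor reagent is added before fluorescence is read. The line is HepG2 with stable hCAR and CYP2B6-2.2kb.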
# [4] = qHTS assay to identify small molecule antagonists of the estrogen related receptor signaling pathway with the pleiotropic PPARgamma coactivator (PGC) from Tox21 10K library - cell viability counter screen (AID 1224840; active means well fitted cell-killing curve with a large enough effect in the repeat runs, not every such curve was filed as active; further: nearly all actives have a fitted effect of over 40% in size; further: potency means the concentration at half of the fitted maximal effect)
# How it was run: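 Cell viability is measured by CellTiter-Fluor fluorescence in PGC/ERR cells that receive compounds after a 6-hour attachment period and are then incubated 17.5 hours at 37 C.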
# [5] = qHTS assay to identify small molecule antagonists of the estrogen related receptor signaling pathway with the pleiotropic PPARgamma coactivator (PGC) from Tox21 10K library (AID 1224841; call rule not given here; further: actives are mostly falling curves and most rising ones were filed inactive; nearly all actives have a fitted effect of over 50% in size; further: potency means the concentration at half of the fitted maximal effect)
# How it was run: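 Cells stably carrying the PGC/ERR reporter, seeded at 2,000 per well, received pin-transferred compounds 6 h post-plating. Exposure lasted 18 h at 37 C. Signal: One-Glo luminescence.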
# [6] = qHTS assay to identify small molecule agonists of the estrogen related receptor signaling pathway with the pleiotropic PPARgamma coactivator (PGC) from Tox21 10K library (AID 1224842); further: nearly all actives have a fitted effect of over 15% in size; further: potency means the concentration at half of the fitted maximal effect
# How it was run: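 PGC/ERR reporter cell line, 2,000 cells per well, incubated 6 h at 37 C before 23 nL compound in DMSO was added. After 18 h at 37 C, One-Glo luminescence read following 30 min at room temperature.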
# [7] = target: Thyrotropin receptor (Homo sapiens) (UniProt P16473); assay: qHTS assay to identify small molecule agonists of the thyroid stimulating hormone receptor (TSHR) signaling pathway (AID 1224843; calls by dose curve; further: nearly all actives have a fitted effect of over 45% in size; further: potency means the concentration at half of the fitted maximal effect)
# Chain of Thyrotropin receptor (Homo sapiens) (P16473 whole entry, looked up): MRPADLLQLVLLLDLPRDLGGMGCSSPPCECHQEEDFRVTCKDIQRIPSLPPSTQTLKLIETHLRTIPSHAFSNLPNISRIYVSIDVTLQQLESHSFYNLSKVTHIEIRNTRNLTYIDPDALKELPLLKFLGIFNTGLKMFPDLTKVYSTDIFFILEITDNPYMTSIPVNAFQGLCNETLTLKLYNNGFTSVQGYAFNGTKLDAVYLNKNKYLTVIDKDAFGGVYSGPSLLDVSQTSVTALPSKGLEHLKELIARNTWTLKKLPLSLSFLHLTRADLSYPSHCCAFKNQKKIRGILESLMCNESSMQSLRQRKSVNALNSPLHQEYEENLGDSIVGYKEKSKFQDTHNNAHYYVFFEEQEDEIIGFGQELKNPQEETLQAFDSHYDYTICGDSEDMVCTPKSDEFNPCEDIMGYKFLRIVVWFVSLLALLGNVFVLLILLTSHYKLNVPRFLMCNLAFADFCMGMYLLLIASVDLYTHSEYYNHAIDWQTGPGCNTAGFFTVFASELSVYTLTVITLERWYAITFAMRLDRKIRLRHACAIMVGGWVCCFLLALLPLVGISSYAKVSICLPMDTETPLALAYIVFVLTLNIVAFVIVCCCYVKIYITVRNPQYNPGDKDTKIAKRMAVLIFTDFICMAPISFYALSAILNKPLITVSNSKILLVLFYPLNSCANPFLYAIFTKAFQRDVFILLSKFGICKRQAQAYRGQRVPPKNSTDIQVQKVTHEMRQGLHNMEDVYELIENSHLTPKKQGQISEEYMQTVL
# How it was run: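 HEK293/TSHR, 800 cells/well; cpd 30 min RT; add cAMP-d2 + anti-cAMP-cryptate, 1 h RT; fluorescence read on plate reader. 15-pt titration, n=3.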
# [8] = qHTS assay to identify small molecule agonists of the hypoxia (HIF-1) signaling pathway - cell viability counter screen (AID 1224844; calls by dose curve; further: nearly all actives have a fitted effect of over 50% in size; further: potency means the concentration at half of the fitted maximal effect)
# How it was run: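 Viability counter screen: HRE-bla ME-180 cells plated 5 hrs before compound addition, treated 17 hrs at 37C and 5% CO2, then CellTiter-Glo added after the FRET reporter read; luminescence after 30 min.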
# [9] = qHTS assay to identify small molecule agonists of H2AX (AID 1224845; active means well fitted activation curve with a large enough effect in the signal ratio in the repeat runs, not every such curve was filed as active; the % refers to the signal ratio)
# How it was run: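 Wild-type CHO-K1 cells, plated overnight, exposed 3hr at 37C to 15 concentrations (0.76% DMSO final). Lysed, then HTRF anti-pH2AX (S139) cryptate and anti-H2AX-d2 antibodies, 24 hr room temperature; 665/620 nm emission read.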
# [10] = qHTS assay to identify small molecule agonists of the hypoxia (HIF-1) signaling pathway (AID 1224846; active means well fitted activation curve with a large enough effect in the signal ratio in the repeat runs, not every such curve was filed as active; the % refers to the signal ratio)
# How it was run: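 Agonist mode reporter screen. ME-180 cells stably expressing bla under HRE control received test compounds in DMSO for 17 hrs (37C, 5% CO2), and beta-lactamase activity was then detected with the CCF4-AM FRET substrate.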
# [11] = qHTS assay to identify small molecule agonists of H2AX - cell viability counter screen (AID 1224847; calls by dose curve; further: nearly all actives have a fitted effect of over 30% in size; further: potency means the concentration at half of the fitted maximal effect)
# How it was run: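 After overnight plating of 1000 CHO-K1 cells per well, a 15-concentration compound series was applied for 3 hr at 37C. Luminescence from CellTiter-Glo, read following 30 min at room temperature, reflected cell viability.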
# [12] = qHTS assay to identify small molecule antagonists of the estrogen related receptor (ERR) signaling pathway from Tox21 library (AID 1224848); further: nearly all actives have a fitted effect of over 50% in size; further: potency means the concentration at half of the fitted maximal effect
# How it was run: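 Compounds dissolved in DMSO are pin-transferred onto ERR reporter cells (2,000 per well) that have settled for 6 h at 37 C. Plates then incubate 18 h at 37 C before ONE-Glo luciferase reagent and a luminescence read 30 min later.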
# [13] = qHTS assay to identify small molecule agonists of the estrogen related receptor (ERR) signaling pathway from Tox21 library (AID 1224849; calls by dose curve; further: nearly all actives have a fitted effect of over 15% in size); conditions: ERR reporter cell line, ONE-Glo luciferase, 18 h
# How it was run: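 Quantitative HTS in agonist format: NTP ERR cell line, compounds transferred in DMSO after 6 h plating, 18 h incubation at 37 C, ONE-Glo luminescence endpoint.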
# [14] = qHTS RealTime-Glo MT Cell Viability Assay in HepG2 cells - 24 hour (AID 1224867); further: nearly all actives have a fitted effect of over 50% in size
# How it was run: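 HepG2 cells (600/well) were dispensed with RealTime-Glo reagents, incubated 5 h at 37 °C, then treated with compounds in DMSO for up to 40 h. Nonlytic NanoLuc luminescence reflecting viable cells was read at each stated time point.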
# [15] = qHTS RealTime-Glo MT Cell Viability Assay in HEK293 cells - 32 hour (AID 1224868); further: nearly all actives have a fitted effect of over 50% in size; further: potency means the concentration at half of the fitted maximal effect
# How it was run: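 HEK293 cells seeded with NanoLuc/prosubstrate reagent, rested 5 h at 37 C, then dosed and kept at 37 C up to 40 h. Nonlytic real-time luminescence from viable cells read at 0, 8, 16, 24, 32 and 40 h.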
# [16] = A CellTox Green Cytotoxicity Assay to monitor cytotoxicity in HEK293 cells - 0 hour (AID 1224869); further: nearly all actives have a fitted effect of over 50% in size; further: potency means the concentration at half of the fitted maximal effect
# How it was run: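 Dead-cell fluorescence measured kinetically: asymmetric cyanine dye, HEK293, 600 cells/well, 5 h settle, 23 nL cpd/DMSO, 37 C, reads 0–40 h every 8 h.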
# [17] = qHTS RealTime-Glo MT Cell Viability Assay in HepG2 cells - 40 hour (AID 1224870); further: nearly all actives have a fitted effect of over 50% in size; further: potency means the concentration at half of the fitted maximal effect
# How it was run: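 HepG2 cells (600/well) mixed with RealTime-Glo MT reagent, settled 5 h at 37 C/5% CO2 before compound addition. Nonlytic NanoLuc luminescence from viable-cell prosubstrate reduction read repeatedly during 40 h treatment at 37 C.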
# [18] = target: Nuclear receptor subfamily 1 group I member 3 (Homo sapiens) (UniProt Q14994); assay: qHTS assay to identify small molecule antagonists of the constitutive androstane receptor (CAR) signaling pathway (AID 1224838);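 further: HepG2 cells stably expressing hCAR with CYP2B6 luciferase reporter stimulated by CITCO; nearly all actives have a fitted effect of over 40% in size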
# Chain of Nuclear receptor subfamily 1 group I member 3 (Homo sapiens) (Q14994 whole entry, looked up): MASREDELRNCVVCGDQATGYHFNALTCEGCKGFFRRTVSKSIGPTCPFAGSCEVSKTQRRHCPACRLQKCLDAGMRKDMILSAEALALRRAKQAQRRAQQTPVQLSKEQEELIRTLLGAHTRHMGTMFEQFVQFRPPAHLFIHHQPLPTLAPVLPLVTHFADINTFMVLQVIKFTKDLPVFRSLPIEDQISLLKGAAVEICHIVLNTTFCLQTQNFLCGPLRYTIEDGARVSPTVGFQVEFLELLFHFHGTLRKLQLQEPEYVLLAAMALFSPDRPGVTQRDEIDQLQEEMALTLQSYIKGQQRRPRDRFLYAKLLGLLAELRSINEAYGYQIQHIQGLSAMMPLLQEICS
# How it was run: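 Luminescence from a CYP2B6-2.2kb promoter reporter in hCAR-expressing HepG2 cells reflects CAR signaling. Cells received compounds at 15 concentrations and 50 nM CITCO (final), then incubated 24 h at 37 C/5% CO2.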
# [19] = target: Nuclear receptor subfamily 1 group I member 3 (Homo sapiens) (UniProt Q14994); assay: qHTS assay to identify small molecule agonists of the constitutive androstane receptor (CAR) signaling pathway (AID 1224839); further: nearly all actives have a fitted effect of over 15% in size; further: potency means the concentration at half of the fitted maximal effect;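 on activation: HepG2 cells stably carrying human CAR and a CYP2B6 luciferase reporter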
# How it was run: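 Using human hepatoma HepG2 cells engineered with hCAR and a CYP2B6-2.2kb reporter, 15-concentration compound series were incubated 24 h alongside PK11195 at 0.75 uM final, with luminescence quantified afterwards.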
# [20] = qHTS assay to identify small molecule agonists of the constitutive androstane receptor (CAR) signaling pathway - cell viability counter screen (AID 1224836); further: nearly all actives have a fitted effect of over 45% in size
# How it was run: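 Multiplexed viability check: HepG2-CYP2B6-hCAR cells, 15-point compound dosing, 0.75 uM PK11195 final, 23 h at 37 C, CellTiter-Fluor fluorescence.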
smiles,measurement,setting,value
CC(=O)CC(C)=O,Potency,[1],inactive
same,Potency,[2],inactive
same,Potency,[3],inactive
same,Potency,[4],inactive
same,Potency,[5],inactive
same,Potency,[6],inactive
same,Potency,[7],inactive
same,Potency,[8],inactive
same,Potency,[9],inactive
same,Potency,[10],inactive
same,Potency,[11],inactive
same,Potency,[12],inactive
same,"activity change, positive = activation",[13]; at 92.4 µM (top of the series),3.5% (inactive)
same,Potency,[14],inactive
same,Potency,[15],inactive
same,Potency,[16],inactive
same,Potency,[17],inactive
COC(=O)/C=C/c1ccccc1,Potency,[1],inactive
same,Potency,[3],inactive
same,Potency,[18],inactive
same,Potency,[19],inactive
same,Potency,[4],inactive
same,Potency,[7],inactive
same,Potency,[9],inactive
same,Potency,[10],inactive
same,Potency,[11],inactive
same,Potency,[15],inactive
same,Potency,[16],inactive and 21.9 µM (active)
same,Potency,[17],inactive
Cc1ccc(-c2cc(C(F)(F)F)nn2-c2ccc(S(N)(=O)=O)cc2)cc1,Potency,[1],48.4 µM (active) and 61.1 µM (active)
same,Potency,[2],inactive
same,Potency,[4],54.3 µM (active) and 54.5 µM (active) and inactive
same,Potency,[5],60.9 µM (active) and inactive
same,Potency,[6],inactive
same,Potency,[7],48.4 µM (active) and 34.4 µM (active) and inactive
same,Potency,[8],48.8 µM (active) and 54.9 µM (active) and inactive
same,Potency,[9],inactive
same,Potency,[11],100 µM (active) and 113 µM (active)
same,Potency,[12],27.2 µM (active) and 61.1 µM (active)
same,"activity change, positive = activation",[13]; at 42.5 µM (top of the series),-20.4% (inactive)
same,"activity change, positive = activation",[13]; at 92.4 µM (top of the series),-66.1% (inactive) and -48.6% (inactive)
same,Potency,[16],inactive
same,Potency,[17],49 µM (active) and inactive
CC(C)CCOC(=O)c1ccc(N(C)C)cc1,Potency,[2],3.47 µM (active)
same,Potency,[20],inactive
same,Potency,[3],inactive
same,Potency,[18],inactive
same,Potency,[19],13.3 µM (active)
same,Potency,[4],inactive
same,Potency,[5],inactive
same,Potency,[6],10.6 µM (active)
same,Potency,[7],inactive
same,Potency,[9],inactive
same,Potency,[10],inactive
same,Potency,[12],inactive
same,"activity change, positive = activation",[13]; at 42.5 µM (top of the series),81.2% (active)
same,Potency,[14],inactive
same,Potency,[16],inactive
same,Potency,[17],inactive
O=C(O[C@@H]1Cc2c(O)cc(O)cc2O[C@@H]1c1cc(O)c(O)c(O)c1)c1cc(O)c(O)c(O)c1,Potency,[1],48.7 µM (active) and 52.5 µM (active)
same,Potency,[2],25.3 µM (active) and 38.5 µM (active)
same,Potency,[18],inactive
same,Potency,[19],inactive
same,Potency,[8],inactive
same,Potency,[15],7.48 µM (active)
same,Potency,[16],inactive
COC(c1ccccc1)(c1ccccc1)[C@H](Oc1nc(C)cc(C)n1)C(=O)O,Potency,[2],inactive
same,Potency,[20],inactive
same,Potency,[3],inactive
same,Potency,[18],inactive
same,Potency,[19],inactive
same,Potency,[4],inactive
same,Potency,[5],inactive
same,Potency,[6],inactive
same,Potency,[7],inactive
same,Potency,[9],inactive
same,Potency,[10],inactive
same,Potency,[12],inactive
same,"activity change, positive = activation",[13]; at 42.5 µM (top of the series),0.278% (inactive)
same,Potency,[14],inactive
same,Potency,[15],inactive
same,Potency,[16],inactive
same,Potency,[17],inactive
